High-throughput results from PubChem.
The list is not random: actives were taken first. Their share in the collection is about 2.1%.
Mito fusion yeast: blocks mitochondrial division or promotes mitochondrial fusion; S. cerevisiae fusion-defective mutant growth rescue, CellTiterGlo 48 h; Potency, µM (top dose mostly 46.1 µM), for the others: at the highest dose growth rescue (activation), most hits filed as activators; 0.23% of 320,000 active; AID 485298; note: % of control where 0% means no effect; nearly all actives have a fitted effect of over 45% in size
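Yeast fusion mutant, YPEG (non-fermentable carbon), compound, 48 h at 37C non-permissive; CellTiterGlo added, 10 min RT, luminescence read. Rescued growth = division inhibition.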
TDP43 rescue: rescues yeast growth from TDP-43 toxicity; 1.8% of 410,000 active; TDP-43 expressing yeast growth rescue, BacTiter-Glo, 24 h; Potency, µM (titrated, usually from 46.1 µM), for inactives: top-dose growth rescue (activation), actives largely listed as activators; note: % of control where 0% means no effect; nearly all actives have a fitted effect of over 50% in size
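Readout is BacTiter-Glo luminescence of cell growth, so inhibitors register as activators. TDP-43-expressing yeast at OD600=0.02 in galactose medium, after raffinose pregrowth to mid-log, were incubated with compound for 24 hr at 30 deg C.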
Abeta yeast res: compounds reversing amyloid beta toxicity in yeast | yeast expressing A-beta42, growth rescue, OD600, 48 h; response scale: 0% DMSO, 100% iron-clioquinol control | Potency, µM (doses to about 46.1 µM), most hits filed as activators | 0.063% of 410,000 active; note: nearly all actives have a fitted effect of over 55% in size
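Yeast A-beta toxicity model in growth medium with pinned compounds, 48 h at 30 C; growth read as absorbance at 600 nm. Normalized to FeCl3/clioquinol equimolar mix (positive) and DMSO (negative).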
Glioma ERSR ind: ER stress response induction in glioma | AID 602332 | U87-MG GRP78 promoter luciferase reporter, 16 h | Potency, µM, for the others: top-dose activation, actives largely listed as activators | 0.02% of 420,000 active; note: series mostly up to about 76 µM; % of control where 0% means no effect; nearly all actives have a fitted effect of over 35% in size
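ERSR induction read as luciferase luminescence (Bright-Glo, 10 min at room temperature) in stably transfected human U87-MG glioma cells exposed to compounds for 16 h, using GRP78 as sensor.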
aSyn rescue: rescues yeast growth from alpha-synuclein toxicity | Potency, µM (top dose mostly 46.1 µM), without a hit: at the highest dose growth rescue (activation), actives largely listed as activators | Yeast expressing alpha-synuclein, growth rescue, BacTiter-Glo, 24 h | 0.14% of 370,000 active; note: % of control where 0% means no effect; nearly all actives have a fitted effect of over 65% in size
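Readout is rescue of growth in alpha-synuclein-expressing yeast, so inhibitors of toxicity appear as activators. Growth after 24 hr at 30 deg C in galactose medium is quantified by luminescence.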
AT treatment: potential ataxia-telangiectasia treatment. Potency, µM (highest dose often 57.5 µM), for the others: at the top dose activation, most hits filed as activators. F2112 A-T fibroblasts, KAP-1 phosphorylation AlphaLISA; neocarzinostatin DNA damage 30 min before lysis. 0.19% of 320,000 active; note: % of control where 0% means no effect; nearly all actives have a fitted effect of over 45% in size
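hTERT-immortalized A-T patient fibroblasts (F2112), 500 cells/well in OPTI-MEM, 1% FBS, got compounds for 60 min, then NCS for 30 min at 37C. Lysates were then assayed for phospho-KAP-1 by AlphaLISA (anti-pKAP1 donor, anti-KAP1 acceptor beads), 6 hr at 25C.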
Active calls of the source: *. Calls come from the whole dose curve; as a rule, active = well fitted curve in the direction sought with a large enough effect; inconclusive = small, poorly fitted or top-dose-only effect, or another doubt; inactive = no such curve, though single readings can be large; an effect the other way counts as inactive or inconclusive. Potency is the fitted concentration of half-maximal effect.

How did Cn1c(=O)c2c(nc(NCc3ccccc3)n2Cc2ccc(Cl)c(Cl)c2)n(C)c1=O do in these assays?
TDP43 rescue: 15%; Abeta yeast res: inactive; Glioma ERSR ind: -4%

Results for CC1=CC2=NC(=O)/C(=C\c3cccn3CCOc3ccccc3C)C(=N)N2O1 ?
Mito fusion yeast: -11%; TDP43 rescue: 20µM*; Abeta yeast res: inconclusive; Glioma ERSR ind: 1%; aSyn rescue: 12%; AT treatment: -5%

What do the screens show for `COC(=O)c1cc(N=Nc2c(C)[nH]c3ccccc23)cc(C(=O)OC)c1`?
Mito fusion yeast: 2%; TDP43 rescue: 0%; Abeta yeast res: inactive; Glioma ERSR ind: 3%; aSyn rescue: 1%; AT treatment: -3%

Results for Clc1ccc(-c2cc3ccccc3nc2N2CCCC2)cc1 ?
Mito fusion yeast: 27%; TDP43 rescue: -10%; Abeta yeast res: inactive; Glioma ERSR ind: -5%; aSyn rescue: -10%; AT treatment: 12%

How did CC1CCCCC1NC(=O)COC(=O)c1ccc(N(C)C)cc1 (stereo unspecified) do in these assays?
Mito fusion yeast: 7%; TDP43 rescue: 16µM*; Abeta yeast res: inactive; Glioma ERSR ind: -2%; aSyn rescue: 6%; AT treatment: -3%

What do the screens show for `CN(c1ccccc1C(=O)Nc1ccc(CC#N)cc1)S(=O)(=O)c1ccccc1`?
Mito fusion yeast: -1%; TDP43 rescue: -2%; Abeta yeast res: inactive; Glioma ERSR ind: -2%; aSyn rescue: 10%; AT treatment: 2%

How did Cc1ccc(Nc2nc3ccccc3s2)c(C)c1 do in these assays?
Mito fusion yeast: inconclusive; TDP43 rescue: 25µM*; Abeta yeast res: inactive; Glioma ERSR ind: -4%; aSyn rescue: -1%; AT treatment: 10%

Results for Cc1nc2ccc(S(=O)(=O)NC(C(=O)NCc3ccc(Cl)cc3)C(C)C)cc2s1 (stereo unspecified) ?
TDP43 rescue: 13%; Abeta yeast res: inactive; Glioma ERSR ind: -1%

Results for Fc1ccc(N2CCN(Cc3ccc4c(c3)CN(Cc3cccn3-c3cccnc3)CCO4)CC2)cc1 ?
Glioma ERSR ind: -1%

Results for O=C(Oc1c(Cl)cc(Cl)c2ccccc12)N1CCCC1 ?
Mito fusion yeast: 6%; TDP43 rescue: 13µM*; Abeta yeast res: inactive; Glioma ERSR ind: -1%; aSyn rescue: 0%; AT treatment: 7%

What do the screens show for `O=C(COC(=O)Cc1ccc(Br)cc1)Nc1ccc(Cl)cn1`?
TDP43 rescue: 11µM*; Abeta yeast res: inconclusive; Glioma ERSR ind: -3%; aSyn rescue: -15%; AT treatment: 2%

What do the screens show for `COC(=O)c1ccccc1NC(=O)CSc1nnc(Cc2ccc(Cl)cc2)o1`?
Mito fusion yeast: 26%; TDP43 rescue: 25µM*; Abeta yeast res: inactive; Glioma ERSR ind: -3%; aSyn rescue: 6%; AT treatment: 5%

Results for COc1cccc(-c2ccnc(-n3ncc(C(=O)NCC4(N5CCCCC5)CCCC4)c3C)n2)c1 ?
Glioma ERSR ind: -5%

How did Nc1nc(SCc2ccccc2)sc1C(=O)N1CCCCC1 do in these assays?
TDP43 rescue: 13µM*; Abeta yeast res: inactive; Glioma ERSR ind: 2%; aSyn rescue: 16%

How did COc1ccc(-c2cc3nc4n(c(=O)c3s2)CCC4)cc1 do in these assays?
Mito fusion yeast: 15%; TDP43 rescue: -13%; Abeta yeast res: inactive; Glioma ERSR ind: -11%; aSyn rescue: 29%; AT treatment: -1%

What do the screens show for `CC(C)N(Cc1ccccc1)C(=S)NC(=O)C1(C)CC1(Cl)Cl` (stereo unspecified)?
Mito fusion yeast: 3%; TDP43 rescue: 35µM*; Abeta yeast res: inconclusive; Glioma ERSR ind: -7%; aSyn rescue: 0%; AT treatment: 0%
